# Several values for one entry are separate records, joined by “and”; a condition that tells them apart may be missing. Identical values can stand only once. Hit rate of the full screen: of about 5,500 compounds, about 2,000 (36%) were called active. Roughly 18% stayed inconclusive and do not appear here. The list shows a part of the results. A number with no mark means an inactive call. Rule as the data show it: active = normalized growth mostly below about 0.91 (no sharp cut-off); inconclusive = no clear call, values can overlap the other calls; inactive = mostly above about 0.92.
# Test: chemical genetic growth profiling, strain panel (AID 1159580);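 also: tested at 20 µM; growth read once vehicle control cultures reached saturation at 30 °C; 1 = growth at the plate median or of vehicle wells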
# Details: growth OD
compound,measurement,setting,value
CNCCC=C1c2ccccc2CCc2ccccc21,normalized growth,"S. cerevisiae deletion strains, locus YJR075W, strain HOC1, stronger effect = lower value",1.02 and 0.976
same,normalized growth,"S. cerevisiae deletion strains, locus YKL009W, strain mrt4, stronger effect = lower value",1.01
same,normalized growth,"S. cerevisiae deletion strains, locus YKL068W, stronger effect = lower value",1
same,normalized growth,"S. cerevisiae deletion strains, locus YKL085W, strain MDH1 (second series), stronger effect = lower value",1
same,normalized growth,"S. cerevisiae deletion strains, locus YKL085W, strain MDH1, stronger effect = lower value",1
same,normalized growth,"S. cerevisiae deletion strains, locus YKL160W, strain elf1, stronger effect = lower value",0.943
same,normalized growth,"S. cerevisiae deletion strains, locus YKL190W, strain CNB1, stronger effect = lower value",1.01
same,normalized growth,"S. cerevisiae deletion strains, locus YKR001C, strain vps1, stronger effect = lower value",1.06
same,normalized growth,"S. cerevisiae deletion strains, locus YKR026C, strain gcn3, stronger effect = lower value",0.975
same,normalized growth,"S. cerevisiae deletion strains, locus YKR091W, strain srl3, stronger effect = lower value",0.973
same,normalized growth,"S. cerevisiae deletion strains, locus YLL001W, strain dnm1, stronger effect = lower value",0.988
same,normalized growth,"S. cerevisiae deletion strains, locus YLL026W, stronger effect = lower value",0.978
same,normalized growth,"S. cerevisiae deletion strains, locus YLL041C, strain sdh2, stronger effect = lower value",0.985
same,normalized growth,"S. cerevisiae deletion strains, locus YLR027C, strain aat2, stronger effect = lower value",0.967
same,normalized growth,"S. cerevisiae deletion strains, locus YLR039C, strain RIC1, stronger effect = lower value",1.1
same,normalized growth,"S. cerevisiae deletion strains, locus YLR058C, strain SHM2, stronger effect = lower value",1.02
same,normalized growth,"S. cerevisiae deletion strains, locus YLR102C, strain apc9, stronger effect = lower value",1.01
same,normalized growth,"S. cerevisiae deletion strains, locus YLR113W, strain HOG1, stronger effect = lower value",1
same,normalized growth,"S. cerevisiae deletion strains, locus YLR221C, strain rsa3, stronger effect = lower value",0.991
same,normalized growth,"S. cerevisiae deletion strains, locus YLR258W, strain gsy2, stronger effect = lower value",0.957
same,normalized growth,"S. cerevisiae deletion strains, locus YLR262C, strain YPT6 (second series), stronger effect = lower value",1.01
same,normalized growth,"S. cerevisiae deletion strains, locus YLR262C, strain YPT6, stronger effect = lower value",1.13
same,normalized growth,"S. cerevisiae deletion strains, locus YLR268W, strain sec22, stronger effect = lower value",1.08
same,normalized growth,"S. cerevisiae deletion strains, locus YLR320W, strain mms22, stronger effect = lower value",0.967
same,normalized growth,"S. cerevisiae deletion strains, locus YLR330W, strain CHS5, stronger effect = lower value",1.01
same,normalized growth,"S. cerevisiae deletion strains, locus YLR342W, strain FKS1 (second series), stronger effect = lower value",0.977
same,normalized growth,"S. cerevisiae deletion strains, locus YLR342W, strain FKS1, stronger effect = lower value",0.91
same,normalized growth,"S. cerevisiae deletion strains, locus YLR357W, strain rsc2, stronger effect = lower value",0.956
same,normalized growth,"S. cerevisiae deletion strains, locus YLR370C, strain arc18, stronger effect = lower value",0.975
same,normalized growth,"S. cerevisiae deletion strains, locus YLR371W, strain rom2, stronger effect = lower value",1.02
same,normalized growth,"S. cerevisiae deletion strains, locus YLR384C, strain iki3, stronger effect = lower value",0.979
same,normalized growth,"S. cerevisiae deletion strains, locus YLR418C, strain cdc73, stronger effect = lower value",1.01
same,normalized growth,"S. cerevisiae deletion strains, locus YML016C, strain PPZ1, stronger effect = lower value",1.01
same,normalized growth,"S. cerevisiae deletion strains, locus YML032C, strain rad52, stronger effect = lower value",1.06
same,normalized growth,"S. cerevisiae deletion strains, locus YML120C, strain ndi1, stronger effect = lower value",0.986
same,normalized growth,"S. cerevisiae deletion strains, locus YML124C, strain tub3, stronger effect = lower value",1.01
same,normalized growth,"S. cerevisiae deletion strains, locus YMR058W, strain fet3, stronger effect = lower value",0.964
same,normalized growth,"S. cerevisiae deletion strains, locus YMR078C, strain ctf18, stronger effect = lower value",1.02
same,normalized growth,"S. cerevisiae deletion strains, locus YMR125W, strain sto1, stronger effect = lower value",0.933
same,normalized growth,"S. cerevisiae deletion strains, locus YMR129W, stronger effect = lower value",0.976
same,normalized growth,"S. cerevisiae deletion strains, locus YMR205C, strain PFK2, stronger effect = lower value",0.98
same,normalized growth,"S. cerevisiae deletion strains, locus YMR223W, strain ubp8, stronger effect = lower value",0.989
same,normalized growth,"S. cerevisiae deletion strains, locus YMR231W, strain pep5, stronger effect = lower value",0.974
same,normalized growth,"S. cerevisiae deletion strains, locus YMR263W, strain SAP30, stronger effect = lower value",1.01
same,normalized growth,"S. cerevisiae deletion strains, locus YMR307W, strain GAS1, stronger effect = lower value",1.02
same,normalized growth,"S. cerevisiae deletion strains, locus YNL067W, strain RPL9B, stronger effect = lower value",1.02
same,normalized growth,"S. cerevisiae deletion strains, locus YNL071W, strain lat1, stronger effect = lower value",0.987
same,normalized growth,"S. cerevisiae deletion strains, locus YNL128W, strain TEP1, stronger effect = lower value",1.01 and 1.07
same,normalized growth,"S. cerevisiae deletion strains, locus YNL153C, strain GIM3, stronger effect = lower value",1.02 and 0.984
same,normalized growth,"S. cerevisiae deletion strains, locus YNL175C, strain NOP13, stronger effect = lower value",1
same,normalized growth,"S. cerevisiae deletion strains, locus YNL183C, strain NPR1, stronger effect = lower value",0.938
same,normalized growth,"S. cerevisiae deletion strains, locus YNL197C, strain WHI3, stronger effect = lower value",1.01
same,normalized growth,"S. cerevisiae deletion strains, locus YNL209W, strain ssb2, stronger effect = lower value",0.984
same,normalized growth,"S. cerevisiae deletion strains, locus YNL224C, strain SQS1, stronger effect = lower value",1.02
same,normalized growth,"S. cerevisiae deletion strains, locus YNL233W, strain BNI4, stronger effect = lower value",1.01
same,normalized growth,"S. cerevisiae deletion strains, locus YNL248C, strain rpa49, stronger effect = lower value",0.952
same,normalized growth,"S. cerevisiae deletion strains, locus YNL250W, strain rad50, stronger effect = lower value",1.01
same,normalized growth,"S. cerevisiae deletion strains, locus YNL271C, strain bni1, stronger effect = lower value",1.01
same,normalized growth,"S. cerevisiae deletion strains, locus YNL298W, strain CLA4, stronger effect = lower value",1.02
same,normalized growth,"S. cerevisiae deletion strains, locus YNL307C, strain MCK1, stronger effect = lower value",1.01
same,normalized growth,"S. cerevisiae deletion strains, locus YNL322C, strain KRE1 (second series), stronger effect = lower value",0.98
same,normalized growth,"S. cerevisiae deletion strains, locus YNL322C, strain KRE1, stronger effect = lower value",1.01 and 0.982
same,normalized growth,"S. cerevisiae deletion strains, locus YNR049C, strain mso1, stronger effect = lower value",0.98
same,normalized growth,"S. cerevisiae deletion strains, locus YNR052C, strain pop2, stronger effect = lower value",1.02
same,normalized growth,"S. cerevisiae deletion strains, locus YOL006C, strain TOP1, stronger effect = lower value",0.969
same,normalized growth,"S. cerevisiae deletion strains, locus YOL012C, strain htz1",0.912
same,normalized growth,"S. cerevisiae deletion strains, locus YOL147C, strain pex11, stronger effect = lower value",1.02
same,normalized growth,"S. cerevisiae deletion strains, locus YOR001W, strain rrp6, stronger effect = lower value",0.988
same,normalized growth,"S. cerevisiae deletion strains, locus YOR061W, strain CKA2, stronger effect = lower value",1.01
same,normalized growth,"S. cerevisiae deletion strains, locus YOR069W, strain VPS5, stronger effect = lower value",1.01
same,normalized growth,"S. cerevisiae deletion strains, locus YOR070C, strain gyp1, stronger effect = lower value",0.978
same,normalized growth,"S. cerevisiae deletion strains, locus YOR080W, strain dia2, stronger effect = lower value",0.967
same,normalized growth,"S. cerevisiae deletion strains, locus YOR083W, strain WHI5 (second series), stronger effect = lower value",1.01
same,normalized growth,"S. cerevisiae deletion strains, locus YOR083W, strain WHI5, stronger effect = lower value",0.898
same,normalized growth,"S. cerevisiae deletion strains, locus YOR106W, strain vam3, stronger effect = lower value",0.949
same,normalized growth,"S. cerevisiae deletion strains, locus YOR136W, strain idh2, stronger effect = lower value",1.01
same,normalized growth,"S. cerevisiae deletion strains, locus YOR144C, strain elg1, stronger effect = lower value",1.03
same,normalized growth,"S. cerevisiae deletion strains, locus YOR184W, strain ser1, stronger effect = lower value",1.04
same,normalized growth,"S. cerevisiae deletion strains, locus YOR231W, strain MKK1, stronger effect = lower value",1.01
same,normalized growth,"S. cerevisiae deletion strains, locus YOR265W, strain rbl2, stronger effect = lower value",0.989
same,normalized growth,"S. cerevisiae deletion strains, locus YOR270C, strain vph1, stronger effect = lower value",0.731 (active)
same,normalized growth,"S. cerevisiae deletion strains, locus YOR290C, strain snf2, stronger effect = lower value",0.928
same,normalized growth,"S. cerevisiae deletion strains, locus YOR316C, strain cot1, stronger effect = lower value",1.02
same,normalized growth,"S. cerevisiae deletion strains, locus YPL051W, strain arl3, stronger effect = lower value",0.956
same,normalized growth,"S. cerevisiae deletion strains, locus YPL055C, strain LGE1, stronger effect = lower value",1.05 and 0.967
same,normalized growth,"S. cerevisiae deletion strains, locus YPL078C, strain atp4, stronger effect = lower value",0.959
same,normalized growth,"S. cerevisiae deletion strains, locus YPL106C, strain sse1, stronger effect = lower value",0.983
same,normalized growth,"S. cerevisiae deletion strains, locus YPL240C, strain hsp82, stronger effect = lower value",1
same,normalized growth,"S. cerevisiae deletion strains, locus YPL241C, strain CIN2, stronger effect = lower value",1.01
same,normalized growth,"S. cerevisiae deletion strains, locus YPL256C, strain CLN2, stronger effect = lower value",0.962
same,normalized growth,"S. cerevisiae deletion strains, locus YPR119W, strain clb2, stronger effect = lower value",1.01
same,normalized growth,"S. cerevisiae deletion strains, locus YPR141C, strain kar3, stronger effect = lower value",1.01
same,normalized growth,"S. cerevisiae deletion strains, locus YPR163C, strain tif3, stronger effect = lower value",1.03
same,normalized growth,"S. cerevisiae deletion strains, locus YPR167C, strain met16, stronger effect = lower value",1.02
same,normalized growth,"S. cerevisiae deletion strains, strain wtn01, stronger effect = lower value",1.05
same,normalized growth,"S. cerevisiae strains, strain wild type, stronger effect = lower value",1.01
